High-throughput results (PubChem BioAssay)
Most compounds without a hit are left out; they make up all but 3.2% or so of the library.
TWEAK Fn14 block: inhibitors of TWEAK-Fn14 interaction signaling; actives 2% (n = 360,000); inhibition, % at 10 µM; AID 1159606; TWEAK-stimulated Fn14 reporter cells, luciferase luminescence, 8 h; in the data active means inhibition above about 50%
TROY signal inh: blocks TROY-dependent signaling in reporter cells | Q293 LMP1-TROYcd NF-kB luciferase reporter, 4 h | inhibition, % at 10 µM | actives 0.98% (n = 360,000);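 active means compounds whose plate-normalised and pattern-corrected inhibition of the luciferase reporter signal at the single screening dose is 50% or more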
LGR2 antag: Drosophila LGR2 receptor signaling inhibition; HEK293 LGR2, CRE-luciferase, bursicon-stimulated, 4 h; inhibition, % at 9.99 µM; actives 0.35% (n = 380,000);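 active means drop in luminescence signal, shown as inhibition above about 50% in the replicate tests, limit read from the data, passing the limit was not always enough; inconclusive means probably only some replicates passing the limit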;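 further: agonist challenge used bursicon conditioned medium at about half maximal strength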
PAX8 inh HTS: inhibitors of PAX8 transcriptional activity in RMG-I cells. RMG-I TPO-luciferase reporter, SteadyGlo, 24 h. inhibition, % at 12.6 µM. actives 1.2% (n = 360,000). AID 652154;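 active means mean replicate inhibition at least 60% with every replicate also reaching 60%; inconclusive means only one of the two criteria is met; inactive means mean below 60% and not all replicates reaching 60%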;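 further: luciferase light reporting Pax8 driven TPO promoter activity; plate controls were median of neutral control wells for no effect and mitoxantrone controls for full effect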
EWS-Fli block: blocks EWS/Fli oncoprotein-driven transcription. A673 NR0B1-luciferase reporter, viability-normalised. inhibition, % at 12.6 µM. actives 0.67% (n = 350,000);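 active means mean inhibition of at least 50% after viability correction, with every replicate also passing that limit; inconclusive means mean reaches 50% but only one of two replicates passes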;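 further: firefly luciferase signal divided by Alamar Blue viability fluorescence both relative to DMSO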
EBV LMP1 NFkB: reduces LMP1-driven NF-kappaB luciferase signal; actives 0.69% (n = 350,000); LMP1-induced NF-kappaB luciferase reporter cells, luminescence; AID 504558; inhibition, % at 12.5 µM; in the data active means inhibition above about 41%; inconclusive means no clear call, values can overlap the other calls;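 further: 0% = neutral control wells and 100% = reference inhibitor control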
* marks the source's active call; other numbers are inactive results; u = inconclusive; x = no result given; ! = not confirmed by another sample.

SMILES	TWEAK Fn14 block	TROY signal inh	LGR2 antag	PAX8 inh HTS	EWS-Fli block	EBV LMP1 NFkB
CC1CCN(C2=NC(=O)/C(=C/c3ccccc3F)S2)CC1	94.8*	78.9*	48.6	-4.0	18.9	x
O=S(=O)(NC(=NC1CCCCC1)c1ccccc1)c1ccccc1	12.5	1.4	-3.4	5.8	0.8	-3.0
COc1ccc(NS(=O)(=O)c2cc(NC(=O)Cc3cccs3)ccc2C)cc1	94.2*	82.0*	x	11.6	10.3	-5.2
O=C(CSCc1nc2ccccc2[nH]1)Nc1ccccc1	8.9	-13.8	-17.0	x	x	59.5*
COc1ccc(C#Cc2ccc([C@H]3[C@@H](CO)N4CCCCN(C(=O)Nc5ccc(F)cc5)C[C@H]34)cc2)cc1	x	x	-13.0	-0.7	x	x
Cc1ccc(CNc2nc3cc(-c4ccccc4C)sc3c(=O)n2C)c(C)c1	21.2	14.3	1.8	27.4	9.7	x
CCOc1ccc(NC(=O)CN(C)C(=O)c2ccncc2)cc1OCC	68.4*	5.0	4.5	4.9	22.9	7.5
O=C1/C(=C\c2cccnc2)SC(=S)N1C1CCS(=O)(=O)C1 (configuration not stated)	71.1*	12.6	54.8*	x	0.5	18.6
C[C@H]1CCCCO[C@H](CN(C)S(=O)(=O)c2ccc(Cl)cc2)[C@@H](C)CN([C@@H](C)CO)C(=O)c2cc(NS(=O)(=O)c3ccc(F)cc3)ccc2O1	x	x	16.3	86.3*	13.6	x
CCNc1ccc(Br)cc(C(=O)/C=C/c2ccccc2Cl)c1=O	8.0	8.6	x	x	x	83.3*
Cc1ccc(C(=O)/C=C/Nc2ccccn2)cc1	101.6*	46.5	x	x	x	68.6*
COc1cccc(-c2ccc3c(c2)O[C@@H](CN(C)C)[C@H](C)CN([C@@H](C)CO)S3(=O)=O)c1	x	x	6.8	x	11.0	x
COc1ccc(S(=O)(=O)N(CCCN2CCOCC2)Cc2cccc(OC)c2OC)cc1	-8.5	-26.4	x	x	x	-0.5
Cc1ccc(S(=O)(=O)Nc2ccc3c(c2)C(=O)N([C@H](C)CO)C[C@@H](C)[C@H](CN(C)S(=O)(=O)c2ccc(Cl)cc2)OCCCC[C@H](C)O3)cc1	x	x	2.8	87.8*	23.0	x
O=C(c1ccccc1F)N1CC(=O)N2[C@H](C1)[C@@H](c1ccc(C#Cc3ccccc3)cc1)[C@@H]2CO	x	x	11.3	x	-2.2	x
Cc1cccc(OCc2nc(-c3ccccn3)n[nH]2)c1	-5.5	61.1*	x	x	x	-4.1
Cc1ccccc1/C=C1\CCCc2ccccc2C1=O	2.4	-46.0	x	-171.9	x	-52.8
O=C(Nc1ccccc1)c1cc([N+](=O)[O-])ccc1Cl	7.4	-4.6	0.3	25.4	7.9	2.7
CCN(CC)S(=O)(=O)c1ccc(C(=O)Nc2cccc(C)c2)cc1	-7.0	-41.6	x	x	x	-3.4
C[C@@H]1CN([C@H](C)CO)C(=O)c2cccc(NC(=O)NC3CCCCC3)c2O[C@H]1CN(C)S(=O)(=O)c1ccccc1	x	x	1.6	-10.0	-14.4	x
Cc1ccc(S(=O)(=O)Nc2cc(Cl)c(O)c3ncccc23)cc1	17.5	-12.8	33.7	83.9*	-12.1	18.6
O=C(c1ccco1)N1CCN(S(=O)(=O)/C=C/c2ccccc2)CC1	-10.0	6.0	-11.4	14.5	3.1	49.2*
Cc1cccc(C(=O)Nc2ccc(NC(=O)CN3CCOCC3)cc2)c1	1.5	-4.3	9.8	-11.4	-7.7	-0.3
C[C@H]1CCCCO[C@@H](CN(C)S(=O)(=O)c2ccc(F)cc2)[C@@H](C)CN([C@@H](C)CO)C(=O)c2cc(NC(=O)NC3CCCCC3)ccc2O1	x	x	3.6	66.5*	7.8	x
O=C(Nc1ccc(-n2cnnn2)cc1)c1cn2ccccc2n1	27.4	-48.0	-32.1	-93.5	-73.2	-21.0
SMILES	TWEAK Fn14 block	TROY signal inh	LGR2 antag	PAX8 inh HTS	EWS-Fli block	EBV LMP1 NFkB
CN(C)C1(CNC(=O)Nc2ccccc2)CCCCC1	-4.5	2.5	-8.2	-8.8	-6.3	42.5*
Cc1ccccc1Nc1nc(Nc2ccccc2C)nc(SC2=NCCS2)n1	71.3*	18.3	2.2	x	8.7	19.8
CO[C@@H]1CN(C)C(=O)c2cc(NC(=O)c3ccccc3F)ccc2OC[C@@H](C)N(CC2CC2)C[C@@H]1C	x	x	12.1	78.9*	6.9	x
O=C(Nc1cccc(F)c1)N1CCCCN2[C@H](CO)[C@@H](c3ccc(-c4ccccc4F)cc3)[C@H]2C1	x	x	-1.3	93.6*	32.2	x
COC(=O)C[C@@H]1CC[C@@H](NS(=O)(=O)c2ccc(OC)cc2)[C@H](CO)O1	x	x	22.8	-3.7	-1.0	x
CNc1ccc2ncc(-c3cccc(C(=O)N(C)C)c3)n2n1	87.0*	52.6*	11.0	-14.1	-0.3	x
COc1ccc(NC(=O)Nc2ccc3c(c2)[C@@H]2C[C@H](CC(=O)N4CCc5ccccc5C4)O[C@H](CO)[C@@H]2O3)cc1	x	x	-14.8	-15.2	5.0	x
Cc1ccc(Cc2c(C)c(C#N)c3[nH]c4ccccc4n3c2=O)cc1	61.4*	59.7*	11.1	5.9	25.8	6.6
CCCN(CCC)CCCNC(=O)CC(C(=O)N1CCc2ccccc21)n1ccnc1 (configuration not stated)	22.0	9.8	x	x	x	-15.4
O=C(C[C@H]1C[C@@H]2c3cc(NC(=O)Nc4ccc(C(F)(F)F)cc4)ccc3O[C@@H]2[C@H](CO)O1)NCCc1ccccc1	x	x	10.3	37.0	18.1	x
C/C(N=Nc1nc2ccccc2s1)=N\Nc1ccccc1O	80.4*	7.1	-7.4	-3.8	0.6	3.1
CCS(=O)(=O)N1CCCC(C(=O)NCCCN2CCCC2=O)C1 (configuration not stated)	63.5*	x	x	x	x	1.2
CCOc1ccccc1N1CCN(C(=O)c2cc3ccccc3cc2OC)CC1	7.1	6.5	5.6	41.7	59.1*	-1.4
C[C@@H]1CCCCO[C@@H](CN(C)CC2CCCCC2)[C@H](C)CN([C@H](C)CO)C(=O)c2cc(NS(=O)(=O)c3ccccc3)ccc2O1	x	x	-1.9	22.9	8.3	x
CCC(=O)N1CC[C@@H]2[C@@H](CO)Nc3ccc(-c4ccc(F)cc4)cc3[C@@H]21	x	x	10.9	14.6	12.5	x
CCN(CC)Cc1cc(C(C)(C)C)cc(N2CCOCC2)c1O	-18.7	-7.5	-11.4	-11.8	8.4	4.0
COC(=O)Nc1sc2c(c1C(=O)NCc1ccco1)CCCC2	-2.0	-16.7	x	x	x	55.8*
CSc1ccc(/C=N/NC(=O)c2ccc(C)c(C)c2)cc1	-7.1	-63.9	-34.1	7.8	x	-20.1
